Data: the supplement of paper PMC10849652
Of roughly 7,900 targets only a part is listed; those with a hit were picked by preference. About 0.6% of all pairs of compound and target were hits. Unmarked numbers belong to inactive results.

Key:
Experiment in all cases: log2 fold change, soluble protein after heating vs DMSO (PISA); higher = thermal stabilisation; K562 cells, 10 uM, 30 min; active = over 0.2 and 3.5 SD of the protein, either way, in both replicates (recomputed)
[1] = compound: COC1=CC=C(C=C1)CN2C=CC3=C2C=C(C=C3)C(=O)NO
In short: (§1)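 Soluble protein was quantified by TMTpro 16plex LC-MS/MS after channel sums were equalised. It was obtained as the supernatant after 21,000xg for 90 min from pooled aliquots of K562 cells (2×10^6 cells/mL, 10 μM compound, 30 min) heated for 3 min across 48°C-58°C and extracted in PBS with 0.5% NP-40 at 4°C. Thermal stability values are relative to control samples and come from duplicates. They are given as log2 fold changes.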

filanesib = compound: CON(C)C(=O)N1N=C(c2cc(F)ccc2F)S[C@@]1(CCCN)c1ccccc1 [filanesib]
In short: as §1

zotarolimus = compound: CO[C@H]1C[C@@H]2CC[C@@H](C)[C@@](O)(O2)C(=O)C(=O)N2CCCC[C@H]2C(=O)O[C@H]([C@H](C)C[C@@H]2CC[C@H](n3cnnn3)[C@H](OC)C2)CC(=O)[C@H](C)/C=C(\C)[C@@H](O)[C@@H](OC)C(=O)[C@H](C)C[C@H](C)/C=C/C=C/C=C/1C [zotarolimus]
In short: as §1

idasanutlin = compound: COc1cc(C(=O)O)ccc1NC(=O)[C@@H]1N[C@@H](CC(C)(C)C)[C@](C#N)(c2ccc(Cl)cc2F)[C@H]1c1cccc(Cl)c1F [idasanutlin]
In short: as §1

alisertib = compound: COc1cc(Nc2ncc3c(n2)-c2ccc(Cl)cc2C(c2c(F)cccc2OC)=NC3)ccc1C(=O)O [alisertib]
In short: as §1

[2] = compound: COc1cc2nc(-c3cc(F)ccc3O)nc(N[C@@H]3CNC[C@H]3C(C)(C)O)c2cc1OC
In short: as §1

gefitinib = compound: COc1cc2ncnc(Nc3ccc(F)c(Cl)c3)c2cc1OCCCN1CCOCC1 [gefitinib]
In short: as §1

[3] = compound: COc1cccc2cc(-c3nc([C@H]4CC[C@H](C(=O)O)CC4)n4ncnc(N)c34)[nH]c12
In short: as §1

lapatinib = compound: CS(=O)(=O)CCNCc1ccc(-c2ccc3ncnc(Nc4ccc(OCc5cccc(F)c5)c(Cl)c4)c3c2)o1 [lapatinib]
In short: as §1

pictilisib = compound: CS(=O)(=O)N1CCN(Cc2cc3nc(-c4cccc5[nH]ncc45)nc(N4CCOCC4)c3s2)CC1 [pictilisib]
In short: as §1

Sequence of UniProt Q9BZQ8 (Q9BZQ8 whole entry, looked up): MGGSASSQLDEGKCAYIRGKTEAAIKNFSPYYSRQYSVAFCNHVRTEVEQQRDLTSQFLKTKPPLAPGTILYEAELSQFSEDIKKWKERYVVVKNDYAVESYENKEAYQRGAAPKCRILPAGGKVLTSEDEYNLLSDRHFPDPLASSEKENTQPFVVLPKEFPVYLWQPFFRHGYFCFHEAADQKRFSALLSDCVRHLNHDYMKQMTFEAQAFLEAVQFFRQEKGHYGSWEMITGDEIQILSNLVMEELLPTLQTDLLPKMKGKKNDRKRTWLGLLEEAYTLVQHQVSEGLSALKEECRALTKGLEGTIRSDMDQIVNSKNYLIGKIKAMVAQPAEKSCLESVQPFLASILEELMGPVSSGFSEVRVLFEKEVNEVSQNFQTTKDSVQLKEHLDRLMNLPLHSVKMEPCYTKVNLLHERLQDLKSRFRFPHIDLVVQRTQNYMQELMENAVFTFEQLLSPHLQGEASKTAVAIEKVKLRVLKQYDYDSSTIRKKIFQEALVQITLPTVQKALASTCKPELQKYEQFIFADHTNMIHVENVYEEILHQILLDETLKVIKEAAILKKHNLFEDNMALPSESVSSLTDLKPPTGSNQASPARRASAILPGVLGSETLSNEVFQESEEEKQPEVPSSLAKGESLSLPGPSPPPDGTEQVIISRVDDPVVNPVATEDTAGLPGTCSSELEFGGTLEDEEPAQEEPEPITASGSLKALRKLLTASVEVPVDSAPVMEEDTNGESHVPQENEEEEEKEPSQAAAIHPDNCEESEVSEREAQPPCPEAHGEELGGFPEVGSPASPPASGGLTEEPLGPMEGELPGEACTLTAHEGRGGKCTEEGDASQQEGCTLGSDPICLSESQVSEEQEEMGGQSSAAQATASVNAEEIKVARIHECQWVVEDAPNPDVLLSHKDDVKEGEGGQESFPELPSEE
Sequence of UniProt Q99747 (Q99747 whole entry, looked up): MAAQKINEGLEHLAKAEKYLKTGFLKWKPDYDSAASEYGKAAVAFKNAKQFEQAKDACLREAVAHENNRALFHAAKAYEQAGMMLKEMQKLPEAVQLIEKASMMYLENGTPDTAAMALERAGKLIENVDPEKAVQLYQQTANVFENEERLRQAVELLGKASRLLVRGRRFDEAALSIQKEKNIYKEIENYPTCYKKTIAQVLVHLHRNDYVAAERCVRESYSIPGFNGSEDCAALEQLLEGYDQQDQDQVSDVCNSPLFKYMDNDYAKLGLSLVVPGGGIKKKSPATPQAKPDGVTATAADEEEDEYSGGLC
Sequence of UniProt Q96RE7 (Q96RE7 whole entry, looked up): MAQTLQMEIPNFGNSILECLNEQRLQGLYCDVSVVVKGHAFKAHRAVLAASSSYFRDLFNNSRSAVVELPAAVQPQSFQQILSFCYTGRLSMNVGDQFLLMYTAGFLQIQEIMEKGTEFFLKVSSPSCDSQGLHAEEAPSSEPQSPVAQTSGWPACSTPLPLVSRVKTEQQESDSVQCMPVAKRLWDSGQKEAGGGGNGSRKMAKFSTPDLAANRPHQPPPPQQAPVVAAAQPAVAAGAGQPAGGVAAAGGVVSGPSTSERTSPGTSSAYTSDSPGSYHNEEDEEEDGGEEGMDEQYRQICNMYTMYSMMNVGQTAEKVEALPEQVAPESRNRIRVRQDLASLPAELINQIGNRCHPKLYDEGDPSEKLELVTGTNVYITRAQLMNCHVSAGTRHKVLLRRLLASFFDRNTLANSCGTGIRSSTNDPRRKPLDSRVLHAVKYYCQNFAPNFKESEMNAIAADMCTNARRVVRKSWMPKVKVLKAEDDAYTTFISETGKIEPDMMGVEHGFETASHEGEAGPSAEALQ
Sequence of UniProt O43913 (O43913 whole entry, looked up): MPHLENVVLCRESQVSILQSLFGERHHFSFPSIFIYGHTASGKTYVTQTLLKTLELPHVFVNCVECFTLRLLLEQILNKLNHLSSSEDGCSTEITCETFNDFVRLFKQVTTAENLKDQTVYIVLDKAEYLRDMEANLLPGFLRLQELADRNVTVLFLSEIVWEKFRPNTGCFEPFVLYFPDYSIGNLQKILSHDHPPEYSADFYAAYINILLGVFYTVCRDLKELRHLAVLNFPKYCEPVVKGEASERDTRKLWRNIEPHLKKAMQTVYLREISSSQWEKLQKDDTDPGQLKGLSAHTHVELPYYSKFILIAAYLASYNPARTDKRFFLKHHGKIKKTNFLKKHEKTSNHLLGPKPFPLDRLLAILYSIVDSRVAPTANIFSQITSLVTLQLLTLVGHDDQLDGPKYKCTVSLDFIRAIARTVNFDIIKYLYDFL
Sequence of UniProt Q9BUK6 (Q9BUK6 whole entry, looked up): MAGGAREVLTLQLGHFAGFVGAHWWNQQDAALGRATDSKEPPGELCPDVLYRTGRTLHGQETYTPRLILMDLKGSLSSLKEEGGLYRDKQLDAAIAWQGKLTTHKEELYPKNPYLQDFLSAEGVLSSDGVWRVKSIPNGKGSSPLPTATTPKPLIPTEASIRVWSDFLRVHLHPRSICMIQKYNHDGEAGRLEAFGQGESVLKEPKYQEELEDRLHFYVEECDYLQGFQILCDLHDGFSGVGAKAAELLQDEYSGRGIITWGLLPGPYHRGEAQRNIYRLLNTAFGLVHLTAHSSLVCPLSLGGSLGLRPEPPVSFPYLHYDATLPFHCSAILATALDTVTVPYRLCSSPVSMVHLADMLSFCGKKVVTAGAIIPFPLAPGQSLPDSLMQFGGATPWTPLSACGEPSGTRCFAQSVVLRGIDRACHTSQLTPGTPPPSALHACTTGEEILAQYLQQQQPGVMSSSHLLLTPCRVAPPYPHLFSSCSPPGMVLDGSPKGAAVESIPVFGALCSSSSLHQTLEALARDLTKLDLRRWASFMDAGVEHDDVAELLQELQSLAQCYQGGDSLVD
Sequence of UniProt Q4G0T1 (Q4G0T1 whole entry, looked up): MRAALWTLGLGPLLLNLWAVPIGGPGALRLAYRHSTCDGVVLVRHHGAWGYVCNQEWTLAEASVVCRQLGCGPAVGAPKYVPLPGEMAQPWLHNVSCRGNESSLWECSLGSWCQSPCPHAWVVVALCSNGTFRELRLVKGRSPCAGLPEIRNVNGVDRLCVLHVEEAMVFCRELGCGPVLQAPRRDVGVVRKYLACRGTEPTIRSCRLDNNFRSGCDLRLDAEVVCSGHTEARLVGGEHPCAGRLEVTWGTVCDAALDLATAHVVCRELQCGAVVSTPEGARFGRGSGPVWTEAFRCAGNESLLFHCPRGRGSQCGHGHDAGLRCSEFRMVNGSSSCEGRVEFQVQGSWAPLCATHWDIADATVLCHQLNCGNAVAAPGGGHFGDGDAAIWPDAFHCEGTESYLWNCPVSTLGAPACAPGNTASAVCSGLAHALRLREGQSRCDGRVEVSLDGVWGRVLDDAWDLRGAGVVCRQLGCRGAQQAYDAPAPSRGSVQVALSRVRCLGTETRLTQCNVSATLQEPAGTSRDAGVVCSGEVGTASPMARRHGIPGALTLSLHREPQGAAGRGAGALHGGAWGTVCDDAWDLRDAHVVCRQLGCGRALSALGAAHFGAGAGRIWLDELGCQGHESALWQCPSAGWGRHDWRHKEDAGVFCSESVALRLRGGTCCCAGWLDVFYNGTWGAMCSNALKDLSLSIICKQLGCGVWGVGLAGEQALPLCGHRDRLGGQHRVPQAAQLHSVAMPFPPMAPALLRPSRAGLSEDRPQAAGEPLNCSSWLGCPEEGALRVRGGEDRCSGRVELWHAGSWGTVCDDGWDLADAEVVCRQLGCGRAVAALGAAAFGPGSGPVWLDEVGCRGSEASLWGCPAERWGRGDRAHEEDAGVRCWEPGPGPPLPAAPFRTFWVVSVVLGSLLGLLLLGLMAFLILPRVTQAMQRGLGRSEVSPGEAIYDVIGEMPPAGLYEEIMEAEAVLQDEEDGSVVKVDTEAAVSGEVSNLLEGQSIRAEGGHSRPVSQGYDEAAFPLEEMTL
Sequence of UniProt P11586 (P11586 whole entry, looked up): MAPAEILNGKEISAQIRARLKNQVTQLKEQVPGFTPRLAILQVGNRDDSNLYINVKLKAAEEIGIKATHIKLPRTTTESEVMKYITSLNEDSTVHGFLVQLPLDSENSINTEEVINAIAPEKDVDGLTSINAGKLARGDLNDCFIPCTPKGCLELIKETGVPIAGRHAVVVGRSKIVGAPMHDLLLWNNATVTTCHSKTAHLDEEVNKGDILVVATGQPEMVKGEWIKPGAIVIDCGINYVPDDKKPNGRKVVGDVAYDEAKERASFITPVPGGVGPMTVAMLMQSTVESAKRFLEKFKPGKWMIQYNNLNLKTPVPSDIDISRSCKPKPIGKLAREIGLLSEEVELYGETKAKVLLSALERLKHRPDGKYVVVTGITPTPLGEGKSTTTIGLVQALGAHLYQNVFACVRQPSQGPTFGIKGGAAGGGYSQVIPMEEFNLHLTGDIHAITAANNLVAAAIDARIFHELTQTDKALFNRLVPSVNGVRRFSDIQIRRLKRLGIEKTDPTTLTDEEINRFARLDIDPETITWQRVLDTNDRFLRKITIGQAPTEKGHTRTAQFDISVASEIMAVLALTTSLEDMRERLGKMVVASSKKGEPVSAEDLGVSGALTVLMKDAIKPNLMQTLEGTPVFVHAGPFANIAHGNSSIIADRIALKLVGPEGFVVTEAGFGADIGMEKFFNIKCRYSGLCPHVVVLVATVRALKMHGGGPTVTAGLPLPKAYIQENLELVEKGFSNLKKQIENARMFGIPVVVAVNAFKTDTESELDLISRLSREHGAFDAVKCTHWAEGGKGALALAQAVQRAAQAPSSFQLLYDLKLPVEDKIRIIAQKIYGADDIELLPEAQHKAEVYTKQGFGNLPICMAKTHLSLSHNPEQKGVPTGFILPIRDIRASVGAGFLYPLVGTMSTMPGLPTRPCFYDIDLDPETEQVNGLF
Sequence of UniProt P40261 (P40261 whole entry, looked up): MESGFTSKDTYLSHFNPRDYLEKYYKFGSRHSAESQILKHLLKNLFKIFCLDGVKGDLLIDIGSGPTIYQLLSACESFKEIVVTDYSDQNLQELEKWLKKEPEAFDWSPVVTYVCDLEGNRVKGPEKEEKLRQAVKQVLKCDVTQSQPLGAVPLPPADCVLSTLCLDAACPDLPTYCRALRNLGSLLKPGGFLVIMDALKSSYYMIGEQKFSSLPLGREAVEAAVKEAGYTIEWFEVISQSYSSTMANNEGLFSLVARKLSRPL

Target | log2 fold change [1] | log2 fold change (filanesib) | log2 fold change (zotarolimus) | log2 fold change (idasanutlin) | log2 fold change (alisertib) | log2 fold change [2] | log2 fold change (gefitinib) | log2 fold change [3] | log2 fold change (lapatinib) | log2 fold change (pictilisib)
NA isoform 3 (UniProt Q4G0T1) | -0.007 | 0.049 | 0.044 | 0.052 | -0.09 | 0.039 | 0.016 | 0.106 | 0.112 | 
NSUN2 (UniProt Q08J23) | -0.153 | -0.002 | -0.046 | 0.021 | -0.022 | -0.235 | 0.015 | -0.003 | 0.035 | -0.088
MYSM1 (UniProt Q5VVJ2) | -0.063 | -0.007 |  |  |  |  |  |  |  | 
NR2C2AP isoform 2 (UniProt Q86WQ0) | 0.101 | 0.01 | -0.014 | -0.062 | -0.066 | -0.034 | -0.01 | 0.093 | -0.011 | 0.08
NBN (UniProt O60934) | -0.039 | -0.007 | 0.039 | -0.053 | 0.057 | 0.028 | 0.03 | -0.019 | 0.008 | -0.035
MPP1 (UniProt Q00013) | 0.024 | -0.041 | -0.027 | 0.069 | 0.032 | 0.016 | 0.114 | -0.074 | 0.032 | 0.096
NACC1 (UniProt Q96RE7) | 0.009 | -0.116 | 0.103 | 0.02 | 0.016 | -0.198 | 0.021 | 0.024 | -0.031 | -0.034
MLST8 (UniProt Q9BVC4) | 0.1 | -0.206 | -0.12 | -0.154 | 0.019 | 0.055 | -0.041 | -0.081 | -0.039 | 
NEU1 (UniProt Q99519) | 0.153 | -0.107 | 0.001 | 0.015 | -0.123 | -0.05 | -0.091 | -0.073 | -0.015 | -0.113
MRPS16 (UniProt Q9Y3D3) | -0.102 | 0.044 | 0.04 | -0.348 (active) | 0.02 | -0.054 | -0.045 | -0.011 | 0.039 | -0.03
NMT1 (UniProt P30419) | -0.023 | -0.005 | 0.042 | -0.015 | -0.056 | -0.009 | -0.044 | 0.018 | 0.03 | 0.029
MSH6 (UniProt P52701) | 0.09 | -0.154 | 0.088 | -0.003 | 0.75 | -0.017 | 0.068 | -0.04 | 0.008 | -0.026
MTHFD1 (UniProt P11586) | 0.048 | -0.07 | 0.04 | -0.036 | -0.001 | 0.017 | 0.055 | -0.015 | 0.014 | -0.002
NDUFB1 (UniProt O75438) | 0.031 | -0.029 | -0.055 | 0.029 | -0.062 | -0.08 | 0.083 | 0.076 | -0.028 | -0.196
NEDD4L (UniProt Q96PU5) | -0.027 | 0.095 | 0.032 | -0.018 | -0.114 | 0.086 | -0.031 | 0.027 | -0.025 | -0.035
MRPS27 isoform 2 (UniProt Q92552) | 0.062 | 0.029 | 0.068 | -0.124 | -0.05 | -0.024 | 0.016 | -0.014 | 0.036 | -0.038

Target | log2 fold change [1] | log2 fold change (filanesib) | log2 fold change (zotarolimus) | log2 fold change (idasanutlin) | log2 fold change (alisertib) | log2 fold change [2] | log2 fold change (gefitinib) | log2 fold change [3] | log2 fold change (lapatinib) | log2 fold change (pictilisib)
NUP160 (UniProt Q12769) | -0.043 | -0.003 | 0.017 | 0.004 | -0.076 | -0.068 | 0.033 | 0.037 | 0.057 | -0.021
NNMT (UniProt P40261) | -0.057 | -0.163 | -0.001 | -0.076 | -0.06 | 0.216 | 0.041 | 0.017 | -0.019 | 0.06
NAPG (UniProt Q99747) | 0.046 | -0.046 | 0.052 | -0.001 | -0.005 | -0.066 | 0.025 | -0.089 | 0.029 | -0.008
MSTO1 (UniProt Q9BUK6) | -0.022 | -0.078 | -0.045 | -0.08 | 0.007 | 0.024 | -0.018 | 0.025 | -0.009 | 0.021
ORC5 (UniProt O43913) | 0.016 | 0.104 | 0.028 | -0.013 | 0.125 | 0.07 | 0.088 | 0.018 | 0.062 | 0.012
NPC1 (UniProt O15118) | 0.04 | -0.12 | -0.038 | 0.025 | -0.067 | 0.035 | -0.027 | 0.057 | 0.026 | 0
MT-ND4 (UniProt P03905) | -0.021 | -0.009 | -0.069 | -0.147 | -0.02 | -0.088 | 0.003 | 0.046 | 0.013 | -0.214
NSMCE4A (UniProt Q9NXX6) | 0.033 | 0.049 | 0.019 | 0.017 | -0.087 | -0.018 | 0.181 | -0.437 (active) | 0.034 | -0.011
NEDD4 isoform 4 (UniProt P46934) | 0.036 | -0.02 | 0.064 | -0.042 | 0.053 | 0.027 | 0.074 | -0.029 | 0.028 | -0.017
MRPS17 (UniProt Q9Y2R5) | -0.089 | 0.038 | 0.047 | -0.254 | -0.043 | -0.025 | 0.039 | -0.016 | 0.113 | 0.035
NOP56 (UniProt O00567) | -0.083 | 0.605 (active) | 0.136 | 0.345 | 0.007 | 0.045 | -0.046 | -0.078 | 0.098 | 0.013
NIBAN1 (UniProt Q9BZQ8) | 0.055 | 0.028 | 0.028 | -0.007 | -0.052 | -0.043 | -0.032 | -0.062 | -0.015 | 0
OPA1 isoform 2 (UniProt O60313) | -0.01 | -0.118 | 0.035 | -0.105 | 0.002 | -0.249 (active) | -0.002 | 0.002 | 0.024 | -0.07
MRPS18B (UniProt Q9Y676) | 0.011 | 0.065 | 0.035 | -0.205 | 0.069 | 0.024 | 0.078 | 0.018 | -0.005 | -0.106
MON1B (UniProt Q7L1V2) | -0.012 | 0.029 | -0.008 | -0.056 | -0.136 | 0.065 | -0.012 | 0.037 | 0.055 | 0.029
